Records with an inconclusive call do not appear. Active and inactive are the calls of the source. The calls were made as follows: active = hit-call score of the fitted dose curve at least 0.9, where 1 is the maximum; inconclusive = response in the unintended direction; inactive = score below 0.9.
Assay: ACEA_ER_80hr: ACEA Biosciences xCELLigence Real-Time Cell Analysis on Estrogen Receptor Agonism for Proliferation (AID 2282667)
Details: T47D proliferation, impedance (xCELLigence), 80 h
Outline: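 Impedance readout (RT-CES) of T47D proliferation at 80 h post-dose; gain of signal vs DMSO baseline. Compounds: 8 conc, 1:4 serial, top 100 uM final, ≤0.5% DMSO; biological duplicate.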

Row | Structure (SMILES) | outcome | AC50
1 | NC(=O)c1cnccn1 | inactive | –
2 | CC(CO)c1ccccc1 (configuration not stated) | inactive | –
3 | OCC(F)(OC(F)(F)C(F)(OC(F)(F)C(F)(F)C(F)(F)F)C(F)(F)F)C(F)(F)F (configuration not stated) | inactive | –
4 | Nc1ccn([C@H]2CC[C@@H](CO)O2)c(=O)n1 | inactive | –
5 | C/C=C(\C)C(=O)OC/C=C(\C)CCC=C(C)C | inactive | –
6 | CCCCN(CCO)CCO | inactive | –
7 | CCCCC(CC)COC(=O)COc1ccc(Cl)cc1C (configuration not stated) | inactive | –
8 | CC(C)Cc1ccccc1 | inactive | –
9 | CC(=O)CCC(=O)O | inactive | –
10 | CCO[Si](CC)(OCC)OCC | inactive | –
11 | O=Cc1ccccc1O | – | 10.7 µM (active)
12 | S=c1[nH][nH]c(=S)s1 | – | 2.68 µM (active)
13 | CC1=CC(O)CC(C)(C)C1 (configuration not stated) | inactive | –
14 | CCNC(=S)NCC | inactive | –
15 | NCCN1CCNCC1 | – | 10.8 µM (active)
16 | Nc1cc([N+](=O)[O-])ccc1C(=O)O | inactive | –
17 | CCOC(=O)CC(C)C | inactive | –
18 | CC(=O)Oc1c(C)c(C)c2c(c1C)CC[C@@](C)(CCC[C@H](C)CCC[C@H](C)CCCC(C)C)O2 | inactive | –
19 | CC/C=C\C#N | inactive | –

Row | Structure (SMILES) | outcome | AC50
20 | CC1COC(=O)O1 (configuration not stated) | inactive | –
21 | c1ccc(-c2nn[nH]n2)cc1 | – | 0.0261 µM (active)
22 | Cc1cc(O)c(C)c(C)c1O | inactive | –
23 | O=C(O)c1ccc(C(=O)O)c(C(=O)O)c1 | inactive | –
24 | CC(O)COCC(C)O (configuration not stated) | inactive | –
25 | O=S(=O)(O)C(F)(F)C(F)(F)OC(F)(F)C(F)(F)F | inactive | –
26 | CN(C)C | inactive | –
27 | NC(=O)NC(N)=O | inactive | –
28 | O=C(O)c1ccco1 | inactive | –
29 | CC(=O)OC(C)(C)C | inactive | –
30 | C=C(C)C(N)=O | inactive | –
31 | C1=COCCC1 | inactive | –
32 | CC1(C)[C@H](C=C(Cl)Cl)[C@H]1C(=O)OCc1cccc(Oc2ccccc2)c1 | inactive | –
33 | CC(=O)c1ccc2ccccc2c1 | inactive | –
34 | CCC(C)(C)C1CCC(OC)CC1 (configuration not stated) | inactive | –
35 | C=C(C)C(=O)OCCOCCOC(=O)C(=C)C | inactive | –
36 | CC(=O)CCC=C(C)CCC=C(C)C | inactive | –
37 | O=C(Nc1cccc(Cl)c1)OCC#CCCl | inactive | –

Reference: PubChem BioAssay (EPA / NIEHS)
